GPR151 activ – human GPR151 activation. PathHunter beta-arrestin GPR151 cells, luminescence. activation, % at 11.2 µM. hit rate 1% among 650,000; in the data active = activation above about 4.9%;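 also: 0% = median of compound wells and 100% = cells with positive control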
MITF inh – blocks human microphthalmia-associated transcription factor | O75030 | AlphaScreen MITF homodimerization, bead proximity signal | inhibition, % at 2.6 µM | hit rate 0.91% among 650,000; in the data active = inhibition above about 50%;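 also: 0% = vehicle wells with protein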
TEAD-YAP inh – TEAD-YAP interaction inhibition; HEK-TIYL cells, TEAD-Gal4/YAP UAS-luciferase luminescence; inhibition, % at 9.12 µM; hit rate 1.4% among 640,000; in the data active = inhibition above about 32%;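 also: 0% = median of test compound wells and 100% = reference inhibitor wells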
FBW7 activator – activators of human E3 ligase FBW7; Q969H0; normalized activity (activation), % at 26.1 µM; AlphaScreen FBW7–phospho-cyclin E peptide binding, activator screen; hit rate 0.13% among 650,000; in the data active = normalized activity above about 1.9%;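 also: purified mutant Fbw7 with reduced substrate affinity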
Numbers without * were called inactive. In the library only some 3.4% were active in any assay of this set; here they are far more common.

SMILES	GPR151 activ	MITF inh	TEAD-YAP inh	FBW7 activator
COc1cc2oc(=O)cc(C)c2cc1C=O	-1.0	12.4	62.0*	0.1
O=C(Nc1onc2c1CCC2)c1ccc2ccccc2c1	0.0	-8.9	-25.9	0.0
Cc1ccnc(NC(=O)/C=C/c2cccs2)c1	-6.3	16.5	55.1*	0.8
COc1cccc(C(=O)NNC(=O)Cc2ccc(-c3ccccc3)cc2)c1	0.5	-3.5	62.4*	0.8
CCCCC(=O)NC(c1ccccc1OC)c1ccc2cccnc2c1O (stereo not given)	1.0	23.8	72.7*	-1.8
CN(C)c1ccc(/C=C(\C(N)=O)c2nc3ccccc3[nH]2)cc1	-3.1	-7.3	83.1*	0.1
Cc1cc2c(NC3CCCN(C(=O)C(O)c4ccc(Cl)cc4)C3)cccc2nn1 (stereo not given)	-0.2	55.8*	6.0	-1.5
COc1cc(C(=O)Nc2ncc(Cc3ccccc3)s2)cc(OC)c1OC	2.0	2.9	53.4*	-0.3
CN(C)CCNc1nc2ccccc2n2c1nc1ccccc12	1.0	3.5	65.0*	0.0
O=C(NCCc1ccccc1)C1CCN(C(=O)NCc2ccccc2)CC1	0.5	6.3	1.1	-0.2
COc1ccc(CN2CCN(S(=O)(=O)c3ccc(NC(C)=O)cc3)CC2)cc1OCc1ccccc1	0.7	46.1	35.4*	-0.1
Cc1ccc(/C=C/C(=O)Nc2nn[nH]n2)o1	1.8	39.1	14.3	-0.2
Cc1ccc2nc(-c3ccccc3)c(N)n2c1	-10.1	-1.3	68.5*	-0.1
CCn1nc(C)c(CNC(=O)c2ccc(OC3CCN(Cc4ccccn4)CC3)cc2)c1C	-0.5	8.6	52.5*	0.0
Oc1cccc(/C=C/c2ccc3cccc(O)c3n2)c1	-4.3	6.2	47.4*	0.1
Cc1cc2ncn(C(=O)c3cccc(Cl)c3)c2cc1C	0.3	5.5	3.0	0.1
COc1ccc(C)cc1NS(=O)(=O)c1ccc(SC)cc1	0.0	23.2	7.5	-0.4
CCOc1ccc(NC(=O)c2cnn3ccccc23)cc1	-5.7	10.4	94.1*	1.2
CCN1CCN(C(c2cccs2)c2ccc3cccnc3c2O)CC1 (stereo not given)	0.9	18.4	87.6*	-0.5
CCS(=O)(=O)c1ncc(Cl)c(C(=O)Nc2cccc(Cl)c2)n1	-2.1	5.8	95.2*	-0.2
COc1ccc(CCC(=O)N2CCC3(CC2)OCc2ccccc2O3)cc1OC	-0.6	7.8	40.4*	-0.1
O=C(Cn1c(=O)oc2ccccc21)Nc1ccnc2ccccc12	0.8	6.2	32.0*	0.0
CC1=CSC2=NC(=O)/C(=C/c3cc(C)n(-c4ccccc4F)c3C)C(=N)N12	0.2	28.9	52.0*	0.1
CC(C)C(=O)NC(c1ccco1)c1ccc2cccnc2c1O (stereo not given)	-1.6	43.6	63.6*	-1.9
COc1ccccc1-c1noc(CCl)n1	-0.6	8.0	4.4	-0.1
SMILES	GPR151 activ	MITF inh	TEAD-YAP inh	FBW7 activator
COc1ccccc1/C=C/CN1CCN(Cc2ccccc2)C(CCO)C1 (stereo not given)	-0.3	-3.2	-3.0	-0.1
CCOC(=O)c1[nH]c(C)c(C(=O)c2ccccc2Cl)c1C	0.9	9.0	22.1	0.1
O=c1[nH]c(=S)n(Cc2ccco2)c(O)c1/C=C1\C=Nc2ccc(Br)cc21	0.1	83.8*	10.7	-1.0
Cc1ccc(C)c(CN[C@H]2C[C@H]3C(=O)N4CCC[C@@H]4C(=O)N3C2)c1	0.6	17.7	3.7	0.2
CS(=O)(=O)c1ccc2c(c1)SC1=NC(C(F)(F)F)(C(F)(F)F)NC(=O)N12	0.3	0.8	-0.1	0.0
COc1cc(C2NC(=O)C(O)=C2C(C)=O)ccc1O (stereo not given)	0.6	-2.9	-6.3	-0.3
COc1ccc(C(=O)Nc2ccc(OC)c(N3CCCCC3=O)c2)cc1	-0.3	-1.4	10.5	0.2
Cc1ccc(C(=O)NCc2ccccc2)o1	0.4	10.0	3.4	0.1
COCCNC(=O)[C@@H]1C[C@H](NCc2cc(C)ccc2C)CN1C1Cc2ccccc2C1	-0.1	3.6	3.6	1.1
COc1cccc(/C=N/NC(=O)c2cccnc2)c1O	-0.3	70.8*	22.9	0.0
C=CCn1c2ccccc2n2cc(-c3ccccc3)nc12	-1.9	10.0	-11.7	1.4
CC1CN(C(=O)c2c(NC(=O)c3ccccc3Cl)sc3c2CCC(C(C)(C)C)C3)CC(C)O1 (stereo not given)	1.4	0.9	73.1*	-0.1
COc1ccc(OC)c(S(=O)(=O)Nc2ccc(C(=O)O)cc2)c1	-0.1	-0.5	1.7	-0.2
O=C(c1n[nH]c2c1CCCC2)n1ccnc1	1.0	10.3	54.2*	-0.1
CCOC(=O)c1c(N)sc(C(=O)Nc2ccccc2C(F)(F)F)c1C	2.5	5.6	13.9	0.0
